Usually Kd stands for the free concentration of one partner at which half of the binding sites on the other are occupied at equilibrium, for simple one-to-one binding. Read a low Kd as higher affinity.

This note sets out measurements from PMC5540273 (PLoS ONE, 2017).

For one experiment, the system named is T1, IKK-alpha.
T1 construct: gene CHUK

A further experiment concerns T2, IKK-beta.
T2 construct: gene IKBKB

Experiment [1] has as its system JAK1(JH1domain-catalytic).
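Note: kd values determined as follow-up on hits from a single-replicate KINOMEscan panel screen.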

In turn, `Cc1nnc(-c2ccc3occ(-c4ccc(S(C)=O)cc4)c3c2)[nH]1` (centres unmarked) returned a Kd in the experiment with HIPK3 of 0.34 µM.

As to `Cc1c(O)cccc1Nc1ccnc2ccc(C(F)(F)F)cc12.Cl` [GW466413], the equilibrium dissociation constant (Kd) with HUNK is above 10 µM.

For `O=C1NC(=O)C(N2CCc3ccccc32)=C1c1ccccc1Cl` [SB-373598], the Kd in the experiment on IKK-alpha was above 10 µM.

In the experiment with IKK-beta, `O=S(=O)(c1ccc(-c2ccnc3[nH]ccc23)cc1)N1CCCC1` [GSK846226] displayed a dissociation constant Kd of 0.27 µM.

In turn, `CC(C)(C)c1ccc(C(=O)Nc2cn3cc(Cl)ccc3n2)cc1` registered a dissociation constant (Kd) in the experiment with IKK-beta above 10 µM.

As for `COc1cc2ncnc(Nc3ccc4nc(-c5ccccc5)[nH]c4c3)c2cc1OC.Cl` [GW282450], in the experiment on INSR, the Kd was above 10 µM.

`Cc1cc(N2Cc3ccccc3C2)nc(Nc2ccc(S(=O)(=O)N3CCOCC3)cc2)n1.Cl` [GSK1669917] came in with an equilibrium dissociation constant (Kd) with INSR above 10 µM.

For `Cc1c(Cn2ccn3c(=O)cc(N4CCOCC4)nc23)cccc1C(F)(F)F` [GSK2289044], in experiment [1], the dissociation constant (Kd) was above 10 µM.
